Results: ChEMBL document CHEMBL3988442, “University of Dundee, Small-Polar-MMV Screening Library” (2021)
Out of some 69,000 compounds screened, about 1,000 (1.4%) showed an effect of 50% or more. The sample as a whole holds a higher share of strong results than the screen did.

Test system: Leishmania donovani
Assay: Leishmania intramacrophage assay
Type: functional, organism-based
Design: scale not given: in the data most compounds retested in dose-response had high values

CCC[C@H]1CN(S(C)(=O)=O)C[C@@H]1NC(=O)CCCn1ccnc1 was tested, and the “Percent Effect” value (30.3 µM, […]) was -3.317%.
For CC(C)CCN(C)C(=O)c1cc(CN2CCC(O)CC2)on1, the “Percent Effect” value (30.3 µM, […]) was 25.01%.
For O=C(CS(=O)(=O)Cc1nnnn1C1CC1)NCC1CC1, the “Percent Effect” value (30.3 µM, […]) was 7.259%.
Cc1ccc2cccc(C(=O)NCC3CCN(C(C)C)C3)c2n1 (stereo not drawn) was tested, and the “Percent Effect” value (30.3 µM, […]) was 6.487%.
For Cc1cccc(CN2CCC3(CCN(c4ccccn4)C3)C2=O)c1.O=C(O)C(F)(F)F (stereo not drawn), the “Percent Effect” value (30 µM, 30.03 µM) was 41.53%.
For CC1=N[C@@]2(CC[C@@H]3CN(Cc4ccccc4F)C[C@@H]32)C(=O)N1CC1CC1.O=C(O)C(F)(F)F, the “Percent Effect” value (30 µM, 30.03 µM) was 16.75%.
For CN1CCN(C)c2cc(NC(=O)c3cc[nH]n3)ccc2C1, the “Percent Effect” value (30.3 µM, […]) was 24.5%.
For COc1ccc(OC)c(C2CCN(C(=O)CCc3n[nH]c(N)n3)C2)c1 (stereo not drawn), the “Percent Effect” value (30.3 µM, […]) was 25.04%.
For NC(=O)NC(=O)CCSCc1cc(F)cc2cccnc12, the “Percent Effect” value (30.3 µM, […]) was 50.58%.
CNC(=O)NC(=O)CCSCc1cc(F)cc2cccnc12 was tested, and the “Percent Effect” value (30.3 µM, […]) was 2.728%.
With NC(=O)CCSCc1cc(Br)cc2cccnc12 the “Percent Effect” value (30.3 µM, […]) was 18.7%.
For CC(C)CN1C[C@H]2CCN(C(=O)NC3CCCC3)CC[C@H]2S1(=O)=O, the “Percent Effect” value (30.3 µM, […]) was 5.795%.
With Cc1noc(CCCC(=O)N2CCNC(=O)C2)n1 the “Percent Effect” value (30.3 µM, […]) was 12.24%.
COCC(=O)NCc1cc(=O)n2c(n1)CN(Cc1ccncc1)CCC2 was tested, and the “Percent Effect” value (30.3 µM, […]) was 55.54%.
For COCCN1CCCn2c(nc(CNC(=O)COC)cc2=O)C1.O=C(O)C(F)(F)F, the “Percent Effect” value (30.3 µM, […]) was 69.63%.
For COCC(=O)NCc1cc(=O)n2c(n1)CN(Cc1ccoc1)CCC2, the “Percent Effect” value (30.3 µM, […]) was 10.68%.
COCC(=O)NCc1cc(=O)n2c(n1)CN(C)CCC2.O=C(O)C(F)(F)F was tested, and the “Percent Effect” value (30.3 µM, […]) was 39.76%.
In the case of COCC(=O)NCc1cc(=O)n2c(n1)CN(CC1CC1)CCC2.O=C(O)C(F)(F)F, the “Percent Effect” value (30.3 µM, […]) is reported as 0.4082%.
COCC(=O)NCc1cc(=O)n2c(n1)CN(Cc1ccsc1)CCC2 was tested, and the “Percent Effect” value (30 µM, 30.03 µM) was 13.56%.
With COc1ccccc1CNC(=O)c1[nH]ncc1Cl the “Percent Effect” value (30.3 µM, […]) was -12.27%.
COc1ccc(CNC[C@@]2(COc3cccnc3)C[C@@H](O)[C@@H](O)C2)cc1.Cl was tested, and the “Percent Effect” value (30.3 µM, […]) was 14.18%.
For Cc1nc2ccnn2c(C)c1CCC(=O)N1CCN2CCCCC2C1 (stereo not drawn), the “Percent Effect” value (30 µM) was 11.28%.
O=C(C1CCCCC1)N1CCCC([C@@H]2C[C@H](C(F)F)n3ncnc3N2)C1 (stereo partly drawn) was tested, and the “Percent Effect” value (30.3 µM, […]) was 0.241%.
With Cc1nc(N(C)CCCc2nccn2C)c2c(C)nn(C)c2n1 the “Percent Effect” value (30.3 µM, […]) was 1.733%.
In the case of Cc1ccc(CN2CC[C@H]3[C@H](CC(Cn4cccn4)N3C)C2)s1.O=C(O)C(F)(F)F.O=C(O)C(F)(F)F.O=C(O)C(F)(F)F (stereo partly drawn), the “Percent Effect” value (30.3 µM, […]) is reported as -11.42%.
With CN1CC[C@H](N(Cc2ccccc2)CC2CC2)C[C@H](O)C1 the “Percent Effect” value (30.3 µM, […]) was 31.47%.
For CN1CC[C@H](N(Cc2ccccc2)Cc2ccccc2)C[C@H](O)C1, the “Percent Effect” value (30.3 µM, […]) was 94.14%.
CN1CC[C@H](N(C)Cc2ccccc2)C[C@H](O)C1 was tested, and the “Percent Effect” value (30.3 µM, […]) was 20.46%.
